This is an account of results in PubChem BioAssay AID618 (Sanford-Burnham Center for Chemical Genomics, 2007).

Among all 87,000 compounds or so, about 540 (0.62%) were called active. No rule for the calls is given here. The full list was thinned out, with actives kept by preference. Measured potencies and affinities stand elsewhere.

This assay in a line: MT1-MMP gene expression reporter suppression – cell-based, luciferase reporter, luminescence (AID 618).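 Also: actives suppress MT1-MMP promoter-driven transcription so potencies describe inhibitors.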 Conditions: MT1-MMP promoter luciferase reporter cells. In general terms: In a reporter assay the amount or activity of a reporter protein is the signal.
In the case of `CCC(=O)c1ccccc1OCCCn1cncn1`, the result was inactive. As to `O=S(=O)(NCc1ccc(Cl)cc1)c1cnc[nH]1`, the result was inactive. With `O=S(=O)(Nc1nnc(-c2ccccc2)s1)c1ccc(Cl)cc1`, the result was inactive. `O=C(O)c1ccccc1NC(=O)C1CCCO1` (configuration not stated): the compound was called inactive. With `O=C(c1cc(-c2ccccc2)on1)N1CCCC1`, the result was inactive.

With `Cc1cnc(C(=O)Nc2ccc(N3CCOCC3)cc2)cn1`, the outcome was inactive. Regarding `CCOc1ccc(-c2nc(-c3ccccc3)no2)cc1OCC`, the compound was classed as inactive. Regarding `Cc1oc2c(c1C(=O)Nc1cccc(C(=O)O)c1)CCCC2`, the outcome was inactive. The value for `CC(C)N(CCCNC(=O)CC1Oc2ccccc2NC1=O)Cc1ccccc1` (configuration not stated) was “inactive”; that for `Cn1c(/C=C/c2ccc([N+](=O)[O-])o2)nc2ccccc2c1=O` was “active”; that for `COc1ccc(C2C(C(C)=O)=C(O)C(=O)N2CCO)c(OC)c1` (configuration not stated) was “inactive”. For `CC(=O)Nc1cccc(Oc2ccc(-c3noc(C)n3)cc2)c1`, the compound was called inactive. With `Cc1cc(SCc2cc(=O)[nH]c3ccccc23)nc2ccccc12`, the outcome was inactive.

With `COc1ccccc1NC(=O)CC1C(=O)NCCN1C(=O)Nc1ccc(Cl)c(Cl)c1` (configuration not stated), the outcome was inactive. Consider `CCOC(=O)CS(=O)(=O)c1nc(-c2ccccc2)cc(C(F)(F)F)n1`, for which the compound was called inactive. Consider `CN(C)c1ccc2c(c1)OC(N)=C(C#N)C2c1cccc(F)c1` (configuration not stated), for which the compound was classed as active. Then `Cc1cccn2cc(-c3ccccc3)nc12`, with “inactive”; and `COc1ccc(NC(=O)CCn2nnc(-c3ccc(C)cc3)n2)cc1OC`, with “inactive”; and `CCn1c(=O)cc(SCC(=O)N2CCCCC2)c2ccccc21`, with “inactive”. Consider `COC(=O)c1ccc(Nc2nc(C)cc(C)n2)cc1`, for which the result was inactive. Regarding `COC(=O)CSc1nnc(Cc2ccccc2)n1-c1ccc(C)cc1`, the outcome was inactive. `Cc1nc(NC2=NCN(CCN3CCOCC3)CN2)nc2c(C)cccc12`: the call was inactive. Take `Cc1cc(C(=O)Nc2ccccc2)oc1C`: the compound was classed as inactive. Consider `Cc1ccc(-c2nc3cc(NS(=O)(=O)c4ccc(C)cc4)ccc3o2)cc1`, for which the compound was classed as inactive. On to `Cn1c(=O)c2c(nc(NCCc3ccccc3)n2Cc2ccc(F)cc2)n(C)c1=O`, for which the compound was classed as inactive. Regarding `CSc1cc(-c2ccccc2)n(Cc2ccc(Cl)cc2Cl)c(=O)c1C#N`, the call was inactive. Then `N#Cc1c(/N=C/c2ccc(Br)s2)sc2c1CCC2`, with “inactive”.

Regarding `NC(=O)C1CCN(C(=O)c2cc3ccccn3n2)CC1`, the outcome was inactive. Regarding `Cc1cc(C(F)(F)F)n2ncc(-c3ccc(F)cc3)c2n1`, the compound was classed as inactive.

As to `CCc1ccc(OCc2ccc(C(=O)NCc3ccccn3)o2)cc1`, the outcome was inactive. Then `Cc1nn(C)cc1C1C2=C(CC(C)(C)CC2=O)OC2=C1C(=O)CC(C)(C)C2`, with “inactive”; and `COc1ccc(OC)c(NC(=O)C2CCCNC2=O)c1` (configuration not stated), with “inactive”. On to `CCCNC(=O)c1ccc(-c2nc3ccccc3s2)s1`, for which the call was inactive. `O=C(COc1ccccc1Cl)Nc1ccc(Cl)cn1`: the call was inactive.

As for `c1ccc(Cn2nnc3c(N4CCOCC4)ncnc32)cc1`, the compound was classed as inactive. Take `Cn1c(-c2ccc(F)cc2)cnc1SCC(=O)N1CCCCC1`: the compound was classed as inactive. As for `O=C(CSc1nnc(-c2ccc3c(c2)OCCO3)o1)N1CCCC1`, the compound was classed as inactive. For the compound `COc1cc(OC)cc(C(=O)Nc2nc3ccccc3[nH]2)c1`, the compound was classed as inactive. With `CN1Cc2cc(C(=O)c3ccccc3O)cnc2NC1=O`, the call was inactive.

For `c1ccc(-c2noc(-c3ccccc3-c3ccccc3)n2)cc1`, the call was inactive.

For the compound `CCCn1c(=O)c2c(c3ccccc31)OCC(=O)N2`, the compound was called inactive. On to `CC(=O)Nc1c2c(nn1-c1ccc(C)cc1C)CSC2`, for which the call was inactive. Regarding `COc1ncnc2sc(-c3ccccc3)cc12`, the compound was classed as inactive.

Consider `Cc1cc2nc(NC3=NCN(CCCN4CCOCC4)CN3)nc(C)c2cc1C`, for which the call was inactive. For the compound `Nc1ccc(-c2nc3c(Cl)c(N)ccc3[nH]2)cc1`, the compound was called inactive.

With `Brc1ccc(NC2=Nc3ccccc3CC2)cc1`, the outcome was inactive. On to `CSc1sc(C(=O)O)c2c1C(=O)CCC2`, for which the compound was called inactive. On to `COC(=O)c1ccccc1NC(=O)C1CC=CCC1C(=O)O` (configuration not stated), for which the call was inactive. For `CCOC(=O)CNC(=O)CSc1ncnc2c1cnn2-c1ccc(Cl)cc1`, the outcome was inactive. The value for `Cc1nc2cc(-c3cccc(F)c3)nn2c(C)c1CCC(=O)N1CCN(c2ccccn2)CC1` was “inactive”; that for `CN1/C(=C\C(=O)C(F)F)C(C)(C)c2ccccc21` was “inactive”; that for `Cc1ccc(NC(=O)CC(O)(C(F)(F)F)C(F)(F)F)cc1` was “inactive”.

Consider `O=S(=O)(c1ccc2c(c1)OCCO2)N1CCN(c2nc3ccccc3s2)CC1`, for which the outcome was inactive. For `CNC(=O)[C@@]1(Cc2ccccc2)C=C[C@@H](C)N1C(=O)OC`, the compound was classed as inactive. Then `COc1ccc(-c2noc(CCC(=O)NCCCN3CCC(Cc4ccccc4)CC3)n2)cc1`, with “inactive”. The value for `Cc1c(C(=O)OCC2CCCO2)[nH]c2c1C(=O)CC(c1ccco1)C2` (configuration not stated) was “inactive”. Turning to `O=C(Nc1nc(-c2ccc3c(c2)OCO3)cs1)C1COc2ccccc2O1` (configuration not stated), the compound was called inactive. For `CN(C)c1ccc(-c2nc3ccccc3n2C)cc1`, the call was active. For `O=c1c2ccccc2ncn1Cc1nc2ccccc2s1`, the call was inactive. For the compound `Cc1nnc(SCC(=O)Nc2cc(C(F)(F)F)ccc2N2CCOCC2)o1`, the call was inactive. The value for `O=C(Cc1ccc(F)cc1)NCCc1ccccc1` was “inactive”. The value for `COC(=O)[C@@H]1C[C@@H]2CC[C@@H](O)C[C@@H]2N1Cc1ccc(-c2ccccc2)cc1` was “inactive”; that for `c1ccc2c(-c3nc(-c4ccncc4)no3)cccc2c1` was “inactive”; that for `O=C(O)c1ccc(COc2ccccc2Cl)cc1` was “inactive”. For the compound `O=C(CSc1ccc(-c2nc3ccccc3[nH]2)cn1)N1CCN(C(=O)c2ccco2)CC1`, the compound was classed as inactive. In the case of `Clc1ccc(-c2nnc(SCc3ccon3)o2)c(Cl)c1`, the compound was called active. With `COc1cccc(-c2cc(C(=O)N3CCCCCC3)no2)c1`, the compound was classed as inactive.

With `CCCCn1c(CCNC(=O)CCC)nc2ccccc21`, the result was inactive.

Regarding `Cc1cccc(-n2ncc3c(N4CCN(c5nc(C)cc(C)n5)CC4)ncnc32)c1`, the compound was called inactive. As to `CCOC(=O)C1C2C=CC3(CN(CCc4ccccc4)C(=O)C13)O2` (configuration not stated), the outcome was inactive. For `O=C(Cc1ccccc1)Nc1nc2ccccc2[nH]1`, the compound was called inactive. Consider `CCCCCOc1ccc(Br)cc1/C(C)=N/NC1=NCCN1`, for which the outcome was active. As for `Cc1ccc(C(=O)/C=C/Nc2ccccn2)cc1`, the compound was classed as active. As to `O=C(O)c1cccc(NC(=O)C2CCCO2)c1` (configuration not stated), the outcome was inactive. Regarding `COc1cccc(-c2ccc(C#N)c(OC(=O)c3ccc(Cl)cc3)n2)c1`, the outcome was inactive. `Cc1nc(SCc2cccc(Oc3ccccc3)c2)n[nH]1`: the result was inactive.

Take `CC(=O)N(/N=C1\Sc2ccccc2C1=O)c1cccc(C)c1`: the outcome was inactive.
